Among all 5,500 compounds or so, about 2,000 (36%) were called active. Inconclusive results (about 18%) are left out. Cut-off read from the data, not from the text of the source: active = normalized growth mostly below about 0.91 (no sharp cut-off); inconclusive = no clear call, values can overlap the other calls; inactive = mostly above about 0.92. The list shows a part of the results.
Assay: chemical genetic growth profiling, strain panel (AID 1159580);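 note: tested at 20 µM; growth read once vehicle control cultures reached saturation at 30 °C; 1 = growth at the plate median or of vehicle wells; lower values mean less growth of the strain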
Settings: growth OD
[1] = S. cerevisiae deletion strains, locus YAL013W, strain DEP1, stronger effect = lower value
[2] = S. cerevisiae deletion strains, locus YBR229C, strain ROT2, stronger effect = lower value
[3] = S. cerevisiae deletion strains, locus YDL101C, strain DUN1, stronger effect = lower value
[4] = S. cerevisiae deletion strains, locus YDL134C, strain PPH21, stronger effect = lower value
[5] = S. cerevisiae deletion strains, locus YDR150W, strain NUM1, stronger effect = lower value
[6] = S. cerevisiae deletion strains, locus YEL061C, strain CIN8, stronger effect = lower value
[7] = S. cerevisiae deletion strains, locus YGR078C, strain PAC10, stronger effect = lower value
[8] = S. cerevisiae deletion strains, locus YGR229C, strain SMI1, stronger effect = lower value
[9] = S. cerevisiae deletion strains, locus YHR030C, strain SLT2, stronger effect = lower value
[10] = S. cerevisiae deletion strains, locus YHR087W, strain rtc3, stronger effect = lower value
[11] = S. cerevisiae deletion strains, locus YJR043C, strain POL32, stronger effect = lower value
[12] = S. cerevisiae deletion strains, locus YJR075W, strain HOC1, stronger effect = lower value
[13] = S. cerevisiae deletion strains, locus YLR039C, strain RIC1, stronger effect = lower value
[14] = S. cerevisiae deletion strains, locus YLR058C, strain SHM2 (second series), stronger effect = lower value
[15] = S. cerevisiae deletion strains, locus YLR085C, strain ARP6, stronger effect = lower value
[16] = S. cerevisiae deletion strains, locus YLR262C, strain YPT6, stronger effect = lower value
[17] = S. cerevisiae deletion strains, locus YML094W, strain GIM5, stronger effect = lower value
[18] = S. cerevisiae deletion strains, locus YMR219W, strain ESC1, stronger effect = lower value
[19] = S. cerevisiae deletion strains, locus YMR263W, strain SAP30, stronger effect = lower value
[20] = S. cerevisiae deletion strains, locus YNL153C, strain GIM3, stronger effect = lower value
[21] = S. cerevisiae deletion strains, locus YNL298W, strain CLA4 (second series), stronger effect = lower value
[22] = S. cerevisiae deletion strains, locus YNL322C, strain KRE1, stronger effect = lower value
[23] = S. cerevisiae deletion strains, locus YNR030W, strain Alg12, stronger effect = lower value
[24] = S. cerevisiae deletion strains, locus YPL055C, strain LGE1, stronger effect = lower value
[25] = S. cerevisiae deletion strains, locus YPL241C, strain CIN2, stronger effect = lower value
[26] = S. cerevisiae deletion strains, locus YPR135W, strain CTF4, stronger effect = lower value

Measured: normalized growth

CCN1CN=C(SCc2ccc(C)cc2)NC1
inactive: [1] 0.986 | [2] 0.992 | [3] 0.991 | [4] 1 | [5] 0.932 | [6] 0.997 | [7] 0.983 | [8] 1 | [9] 0.915 | [10] 0.968 | [11] 0.976 | [12] 0.986 | [13] 0.977 | [14] 0.977 | [15] 0.997 | [16] 0.974 | [17] 0.998 | [18] 0.994 | [19] 0.974 | S. cerevisiae deletion strains, locus YMR307W, strain GAS1, stronger effect = lower value 1.05 | [20] 0.98 | [21] 0.975 | [22] 0.994 | [23] 0.986 | [24] 0.947 | [25] 0.978 | [26] 0.904

COc1cc(NC(=S)Nc2ccccc2OC(F)(F)F)cc(C(F)(F)F)c1
inactive: S. cerevisiae deletion strains, locus YAR019C, strain CDC15, stronger effect = lower value 0.969 | S. cerevisiae deletion strains, locus YBL105C, strain PKC1, stronger effect = lower value 0.977 | S. cerevisiae deletion strains, locus YBR135W, strain CKS1, stronger effect = lower value 0.977 | S. cerevisiae deletion strains, locus YBR136W, strain MEC1, stronger effect = lower value 0.975 | S. cerevisiae deletion strains, locus YBR160W, strain CDC28, stronger effect = lower value 0.972 | S. cerevisiae deletion strains, locus YDL017W, strain CDC7, stronger effect = lower value 0.982 | S. cerevisiae deletion strains, locus YDL028C, strain MPS1, stronger effect = lower value 0.962 | [3] 0.99 | S. cerevisiae deletion strains, locus YDL108W, strain KIN28, stronger effect = lower value 0.965 | S. cerevisiae deletion strains, locus YDL132W, strain cdc53, stronger effect = lower value 0.974 | S. cerevisiae deletion strains, locus YDL214C, strain PRR2, stronger effect = lower value 0.937 | S. cerevisiae deletion strains, locus YDR052C, strain DBF4, stronger effect = lower value 0.991 | S. cerevisiae deletion strains, locus YDR054C, strain cdc34, stronger effect = lower value 0.975 | S. cerevisiae deletion strains, locus YDR226W, strain ADK1, stronger effect = lower value 0.977 | S. cerevisiae deletion strains, locus YDR477W, strain SNF1, stronger effect = lower value 0.945 | S. cerevisiae deletion strains, locus YER123W, strain YCK3, stronger effect = lower value 0.931 | S. cerevisiae deletion strains, locus YER133W, strain GLC7, stronger effect = lower value 0.948 | S. cerevisiae deletion strains, locus YFL009W, strain cdc4, stronger effect = lower value 0.967 | S. cerevisiae deletion strains, locus YFL029C, strain CAK1, stronger effect = lower value 0.962 | S. cerevisiae deletion strains, locus YFR003C, strain YPI1, stronger effect = lower value 0.987 | S. cerevisiae deletion strains, locus YFR019W, strain FAB1, stronger effect = lower value 0.983 | S. cerevisiae deletion strains, locus YFR028C, strain CDC14, stronger effect = lower value 0.969 | S. cerevisiae deletion strains, locus YGR040W, strain KSS1, stronger effect = lower value 0.951 | S. cerevisiae deletion strains, locus YGR052W, strain FMP48, stronger effect = lower value 0.994 | S. cerevisiae deletion strains, locus YGR092W, strain DBF2, stronger effect = lower value 0.962 | S. cerevisiae deletion strains, locus YHR079C, strain IRE1, stronger effect = lower value 0.985 | S. cerevisiae deletion strains, locus YHR082C, strain KSP1, stronger effect = lower value 0.972 | S. cerevisiae deletion strains, locus YHR205W, strain SCH9, stronger effect = lower value 0.922 | S. cerevisiae deletion strains, locus YIL147C, strain SLN1, stronger effect = lower value 0.961 | S. cerevisiae deletion strains, locus YJL095W, strain BCK1, stronger effect = lower value 0.956 | S. cerevisiae deletion strains, locus YJL128C, strain PBS2, stronger effect = lower value 0.929 | S. cerevisiae deletion strains, locus YJL157C, strain FAR1, stronger effect = lower value 0.962 | S. cerevisiae deletion strains, locus YJR016C, strain ILV3, stronger effect = lower value 0.989 | S. cerevisiae deletion strains, locus YJR066W, strain TOR1 (second series), stronger effect = lower value 1 | S. cerevisiae deletion strains, locus YJR066W, strain TOR1, stronger effect = lower value 0.926 | S. cerevisiae deletion strains, locus YKL048C, strain ELM1, stronger effect = lower value 0.971 | S. cerevisiae deletion strains, locus YKL067W, strain YNK1, stronger effect = lower value 0.926 | S. cerevisiae deletion strains, locus YKL101W, strain HSL1, stronger effect = lower value 0.937 | S. cerevisiae deletion strains, locus YKL193C, strain SDS22, stronger effect = lower value 0.977 | S. cerevisiae deletion strains, locus YKL203C, strain TOR2, stronger effect = lower value 1.03 | S. cerevisiae deletion strains, locus YLR113W, strain HOG1, stronger effect = lower value 0.886 | S. cerevisiae deletion strains, locus YLR133W, strain CKI1, stronger effect = lower value 0.96 | S. cerevisiae deletion strains, locus YLR403W, strain SFP1, stronger effect = lower value 0.968 | S. cerevisiae deletion strains, locus YML070W, strain DAK1, stronger effect = lower value 0.94 | S. cerevisiae deletion strains, locus YMR001C, strain CDC5, stronger effect = lower value 0.959 | S. cerevisiae deletion strains, locus YMR205C, strain PFK2 (second series), stronger effect = lower value 0.962 | S. cerevisiae deletion strains, locus YMR277W, strain FCP1, stronger effect = lower value 0.954 | S. cerevisiae deletion strains, locus YNL006W, strain LST8, stronger effect = lower value 0.978 | S. cerevisiae deletion strains, locus YNL020C, strain ARK1, stronger effect = lower value 0.965 | S. cerevisiae deletion strains, locus YNL161W, strain CBK1, stronger effect = lower value 0.977 | S. cerevisiae deletion strains, locus YNL183C, strain NPR1, stronger effect = lower value 1.01 | S. cerevisiae deletion strains, locus YNL207W, strain RIO2, stronger effect = lower value 0.985 | S. cerevisiae deletion strains, locus YNL222W, strain SSU72, stronger effect = lower value 0.965 | S. cerevisiae deletion strains, locus YNL307C, strain MCK1 (second series), stronger effect = lower value 0.956 | S. cerevisiae deletion strains, locus YOL078W, strain AVO1, stronger effect = lower value 0.97 | S. cerevisiae deletion strains, locus YOL136C, strain PFK27, stronger effect = lower value 0.935 | S. cerevisiae deletion strains, locus YOR061W, strain CKA2, stronger effect = lower value 0.962 | S. cerevisiae deletion strains, locus YOR119C, strain RIO1, stronger effect = lower value 0.964 | S. cerevisiae deletion strains, locus YOR231W, strain MKK1, stronger effect = lower value 0.945 | S. cerevisiae deletion strains, locus YOR329C, strain SCD5, stronger effect = lower value 0.99 | S. cerevisiae deletion strains, locus YPL031C, strain PHO85, stronger effect = lower value 0.957 | S. cerevisiae deletion strains, locus YPL153C, strain RAD53, stronger effect = lower value 0.952 | S. cerevisiae deletion strains, locus YPL204W, strain HRR25, stronger effect = lower value 0.957 | S. cerevisiae deletion strains, locus YPL209C, strain IPL1, stronger effect = lower value 0.976 | S. cerevisiae deletion strains, locus YPL256C, strain CLN2, stronger effect = lower value 0.927 | S. cerevisiae deletion strains, locus YPR025C, strain CCL1, stronger effect = lower value 0.984 | S. cerevisiae deletion strains, locus YPR106W, strain ISR1, stronger effect = lower value 0.974 | S. cerevisiae deletion strains, locus YPR111W, strain DBF20, stronger effect = lower value 0.953 | S. cerevisiae deletion strains, strain NNK1, stronger effect = lower value 0.974 | S. cerevisiae deletion strains, strain TSCII, stronger effect = lower value 0.97
active: [9] 0.824

COc1cc(NC(=O)NS(=O)(=O)c2ccc(C)cc2)cc(C(F)(F)F)c1
inactive: [1] 0.991 | [2] 0.995 | S. cerevisiae deletion strains, locus YCL061C, strain MRC1, stronger effect = lower value 0.987 | [3] 0.99 | [4] 1 | [5] 0.91 | [6] 1.02 | [7] 0.995 | [8] 0.996 | [9] 1.1 | [10] 0.994 | [11] 0.998 | [12] 0.965 | [13] 0.925 | [14] 0.999 | [15] 1.05 | [16] 0.907 | [17] 1.01 | [18] 0.997 | [19] 1 | [20] 0.995 | [21] 1.03 | [22] 0.986 | [23] 1.03 | S. cerevisiae deletion strains, locus YOL006C, strain TOP1, stronger effect = lower value 1.06 | [24] 0.966 | [25] 1.11 | [26] 1.02 | S. cerevisiae strains, strain wild type, stronger effect = lower value 1
